From the supplement of paper PMC4709259 come the findings set out here.

Experiment [1] deals with Jurkat. Kind of experiment: mean cell size (FSC-A) relative to DMSO control (fraction of control); higher = larger cells. Conditions: 48 h. The method in brief:
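Jurkat cells seeded at 600 cells/µl were incubated 1 h, then exposed for 48h to the Enzo Screen-Well FDA Approved Drug Library v2.0 at 25µM in 0.9% (v/v) final DMSO. Drugs that cut counts below 20% of controls were diluted 10-fold and retested, down to 25nM. Cell count and mean cell size (forward scatter area) were read on an Accuri C6 flow cytometer, relative to solvent-only controls. Plates held 6-12 controls; values are means of 3 biological replicates.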

The subject of experiment [2] is Jurkat. Kind of experiment: cell count relative to DMSO control (fraction of control); higher = more cells (less growth inhibition). To be noted: 48 h.

Counter-ions that a name gives are not always drawn. ± gives the standard deviation.

`C[C@H]1O[C@H](O[C@H]2[C@H](O)[C@@H](O)[C@@H](O[C@@H]([C@H](O)[C@@H](O)C=O)[C@H](O)CO)O[C@@H]2CO)[C@H](O)[C@@H](O)[C@@H]1N[C@H]1C=C(CO)[C@@H](O)[C@H](O)[C@H]1O` [Acarbose] (concentration: 25 µM) returned a mean cell size in the experiment with Jurkat [1] of 1.04 ± 0.047. In the experiment on Jurkat [2], this molecule returned a cell count of 0.877 ± 0.15.

The molecule `CO/N=C1\CN(c2nc3c(cc2F)c(=O)c(C(=O)O)cn3C2CC2)CC1CN` (centres undefined) [Gemifloxacin] (concentration: 25 µM) returned a mean cell size in the experiment with Jurkat [1] of 1.09 ± 0.03. In the experiment on Jurkat [2], this molecule returned a cell count of 0.591 ± 0.16.

The molecule `CO[C@H]1C[C@@H]2CC[C@@H](C)[C@@](O)(O2)C(=O)C(=O)N2CCCC[C@H]2C(=O)O[C@H]([C@H](C)C[C@@H]2CC[C@@H](O)[C@H](OC)C2)CC(=O)[C@H](C)/C=C(\C)[C@@H](O)[C@@H](OC)C(=O)[C@H](C)C[C@H](C)/C=C/C=C/C=C/1C` [Sirolimus (Rapamycin)] (concentration: 2.5 µM) returned a mean cell size in the experiment on Jurkat [1] of 0.7581 ± 0.0033. The molecule further yielded a cell count with Jurkat [2] of 0.626 ± 0.074.

As for `CNCCCC1c2ccccc2C=Cc2ccccc21` [Protriptyline·HCl] (concentration: 25 µM), in the experiment on Jurkat [1], the mean cell size came to 1.05 ± 0.019. The cell count with Jurkat [2] stood at 0.821 ± 0.056.

Turning to `CN1C(C(=O)Nc2ccccn2)=C(O)c2ccccc2S1(=O)=O` [Piroxicam] (concentration: 25 µM), the mean cell size in the experiment on Jurkat [1] was found to be 0.9597 ± 0.0066. In the experiment with Jurkat [2], this molecule had a cell count of 0.738 ± 0.07.

`N=C(NCCCCCCNC(=N)NC(=N)Nc1ccc(Cl)cc1)NC(=N)Nc1ccc(Cl)cc1` [Chlorhexidine Dihydrochloride] (concentration: 2.5 µM) returned a mean cell size with Jurkat [1] of 0.986 ± 0.017. Besides, the cell count with Jurkat [2] turned out to be 0.763 ± 0.045.

With `C[C@]12CC[C@@H]3c4ccc(O)cc4CC[C@H]3[C@@H]1CCC2=O` [Estrone] (concentration: 25 µM), in the experiment on Jurkat [1], the mean cell size was 0.963 ± 0.033. In the experiment with Jurkat [2], this molecule yielded a cell count of 0.842 ± 0.094.
